Experimental findings from PubChem BioAssay (NCATS) are described below.

Each structure is given as a SMILES string. Several values for one entry are separate records, joined by “and”; a condition that tells them apart may be missing. Equal values may be shown once. Results filed as inconclusive are left out. Entries that show only a call come without a potency. Activity calls are given as the source filed them. Unless noted, the call rests on the fitted dose curve; in most records, active means well fitted inhibition curve with a large enough effect; inconclusive means small, poorly fitted or top-dose-only effect; inactive means flat fitted curve, though single readings scatter.

Assay [1] has as its target Ubiquitin carboxyl-terminal hydrolase 1 (Homo sapiens) (UniProt O94782). The assay is described as follows: Inhibitors of USP1/UAF1: Pilot qHTS (AID 504865). Further: nearly all actives have a fitted effect of over 35% in size. Further: potency means the concentration at half of the fitted maximal effect. The essentials:
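In 50mM HEPES pH 7.8 containing 0.5mM EDTA, 1mM TCEP, 0.1 mg/ml BSA and 0.01% Tween-20, 1nM USP1/UAF1 is exposed to compound for 15 min, then Ub-Rho (150nM final) is added and fluorescence is read over time.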
(In general: In qHTS, concentration-response curves come from the screen itself.)

For assay [2], the target named is Estrogen receptor (Homo sapiens) (UniProt P03372). Nature of the assay: qHTS assay for small molecule antagonists of estrogen receptor alpha signaling (AID 588513; active means well fitted curve in the direction sought with a large enough effect in the signal ratio, with a control signal flat, not every such curve was filed as active; the % refers to the signal ratio). The gist of the method:
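Fluorescence from CCF4 substrate after 2 h at room temperature gave reporter activity; cells had been exposed to compound and 0.5nM 17-beta-estradiol for 18 h at 37 C. Hill-equation fitting yielded IC50 and maximal response.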

For assay [3] the target is unchanged. The assay is described as follows: qHTS assay for small molecule agonists of estrogen receptor alpha signaling (AID 588514; calls by dose curve; further: nearly all actives have a fitted effect of over 70% in size). The gist of the method: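 Read-out: CCF4 fluorescence from a beta-lactamase reporter in ER-alpha-UAS-bla HEK 293 cells after 18 hrs of compound exposure at 37 C. Normalized to 20 nM 17-beta-estradiol (100%) and DMSO (0%).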
In assay [4] the target is Bile acid receptor (Homo sapiens) (UniProt Q96RI1). Nature of the assay: qHTS assay for small molecule antagonists of farnesoid X receptor signaling (AID 588526; calls by dose curve). The essentials:
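Concentration-response titrations were fitted to the Hill equation for half-maximal inhibition and maximal response, with data normalised to 50 uM chenodeoxycholic acid and DMSO control wells. Cells: FXR-UAS-bla HEK293T, dialyzed FBS.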

The nature of assay [5]: qHTS assay for small molecule antagonists of peroxisome proliferator-activated receptor delta signaling (AID 588535).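 Further: cells co-treated with a PPAR-delta agonist as stimulator during compound exposure.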 To be noted: HEK293T PPARd-UAS-bla, beta-lactamase FRET ratio, 18 h; 460 nm channel. The gist of the method:
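Compounds tested in titration on PPAR-delta-UAS-bla HEK293T cells grown in charcoal/dextran-stripped serum (2%); beta-lactamase activity read via CCF4 emission at 460 and 530 nm.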

The target of assay [6] is Androgen receptor (Homo sapiens) (UniProt P10275). Nature of the assay: qHTS assay for small molecule agonists of androgen receptor signaling (AID 588515; active means well fitted curve in the direction sought with a large enough effect in the signal ratio, with a control signal flat; the % refers to the signal ratio). To be noted: AR-UAS-bla HEK293, beta-lactamase ratio, agonist 16 h; stronger effect = higher value. The gist of the method: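 Stimulation of an AR-responsive β-lactamase reporter in GripTite HEK293 cells was measured after 16 h compound exposure at 37 °C, via CCF4 fluorescence after 2 h RT. EC50 from Hill fits, normalized to R1881 at 30 nM.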

For assay [7] the target is unchanged. Nature of the assay: qHTS assay for small molecule antagonists of androgen receptor signaling (AID 588516; active means well fitted curve in the direction sought with a large enough effect in the signal ratio, with a control signal flat, not every such curve was filed as active; the % refers to the signal ratio). The gist of the method: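 Cells were plated and incubated 5 h, compounds added in titration, then R1881 (10 nM final) as agonist. After 16 h at 37 C, CCF4 substrate was loaded for 2 h at room temperature and fluorescence measured.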
Assay [8] concerns the target Glucocorticoid receptor (Homo sapiens) (UniProt P04150). The assay is described as follows: qHTS assay for small molecule antagonists of glucocorticoid receptor signaling (AID 588533; active means well fitted inhibition curve with a large enough effect in the signal ratio, with a control signal flat, not every such curve was filed as active; the % refers to the signal ratio;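 further: cells stimulated with 2 nM dexamethasone as agonist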). The gist of the method:
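Antagonist-mode qHTS: compound titrations added to GRE-bla HeLa cells, then dexamethasone 2 nM final; 18 h, 37 C. CCF4 FRET fluorescence normalized to dexamethasone and DMSO; IC50 from Hill fit.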

Assay [9] deals with DNA dC->dU-editing enzyme APOBEC-3G (Homo sapiens) (UniProt Q9HC16). The assay is described as follows: qHTS for inhibitors of Vif-A3G interactions: Validation (AID 588379). The essentials:
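Yellow fluorescence (Ex 488, Em 500-530) of Vif-coexpressing HeLa A3G-eYFP cells, scanned by Acumen cytometer, reports blocked A3G degradation. Cells plated at 700/well overnight at 37 deg C before compound addition, then a further overnight compound incubation at 37 deg C.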

Chain of Bile acid receptor (Homo sapiens) (Q96RI1 whole entry, looked up): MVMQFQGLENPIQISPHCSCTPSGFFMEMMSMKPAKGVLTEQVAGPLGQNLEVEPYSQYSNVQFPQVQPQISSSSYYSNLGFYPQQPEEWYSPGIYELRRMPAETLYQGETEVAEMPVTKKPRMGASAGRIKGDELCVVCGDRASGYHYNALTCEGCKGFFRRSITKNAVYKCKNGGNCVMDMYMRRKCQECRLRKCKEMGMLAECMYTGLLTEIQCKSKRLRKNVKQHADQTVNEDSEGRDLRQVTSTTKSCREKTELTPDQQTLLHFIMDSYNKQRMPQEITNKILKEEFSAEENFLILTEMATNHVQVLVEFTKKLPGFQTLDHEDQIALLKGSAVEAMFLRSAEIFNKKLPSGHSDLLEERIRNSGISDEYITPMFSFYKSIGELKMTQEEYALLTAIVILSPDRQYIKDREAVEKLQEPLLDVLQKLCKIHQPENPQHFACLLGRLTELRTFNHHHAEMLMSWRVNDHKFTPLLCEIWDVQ
Chain of Ubiquitin carboxyl-terminal hydrolase 1 (Homo sapiens) (O94782 whole entry, looked up): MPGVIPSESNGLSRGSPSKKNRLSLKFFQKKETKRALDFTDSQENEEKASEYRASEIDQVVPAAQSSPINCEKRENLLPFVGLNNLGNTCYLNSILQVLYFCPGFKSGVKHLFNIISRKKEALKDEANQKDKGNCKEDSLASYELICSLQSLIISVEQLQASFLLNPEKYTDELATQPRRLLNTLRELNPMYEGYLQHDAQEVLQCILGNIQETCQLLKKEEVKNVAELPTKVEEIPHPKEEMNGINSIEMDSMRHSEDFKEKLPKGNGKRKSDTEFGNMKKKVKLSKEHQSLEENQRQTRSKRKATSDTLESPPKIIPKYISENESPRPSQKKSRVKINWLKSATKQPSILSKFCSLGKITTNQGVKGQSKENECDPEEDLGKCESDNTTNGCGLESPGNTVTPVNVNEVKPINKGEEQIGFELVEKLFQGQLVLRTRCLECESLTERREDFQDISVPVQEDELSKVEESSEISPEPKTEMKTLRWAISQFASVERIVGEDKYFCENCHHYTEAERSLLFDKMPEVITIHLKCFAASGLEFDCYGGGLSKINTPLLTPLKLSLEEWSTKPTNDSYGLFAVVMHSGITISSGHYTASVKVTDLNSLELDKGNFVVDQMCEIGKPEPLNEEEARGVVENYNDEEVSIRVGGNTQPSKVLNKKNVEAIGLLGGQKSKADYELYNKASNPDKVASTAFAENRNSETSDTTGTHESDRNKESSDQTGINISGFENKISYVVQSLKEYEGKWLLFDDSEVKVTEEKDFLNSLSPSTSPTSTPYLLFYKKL
Chain of DNA dC->dU-editing enzyme APOBEC-3G (Homo sapiens) (Q9HC16 whole entry, looked up): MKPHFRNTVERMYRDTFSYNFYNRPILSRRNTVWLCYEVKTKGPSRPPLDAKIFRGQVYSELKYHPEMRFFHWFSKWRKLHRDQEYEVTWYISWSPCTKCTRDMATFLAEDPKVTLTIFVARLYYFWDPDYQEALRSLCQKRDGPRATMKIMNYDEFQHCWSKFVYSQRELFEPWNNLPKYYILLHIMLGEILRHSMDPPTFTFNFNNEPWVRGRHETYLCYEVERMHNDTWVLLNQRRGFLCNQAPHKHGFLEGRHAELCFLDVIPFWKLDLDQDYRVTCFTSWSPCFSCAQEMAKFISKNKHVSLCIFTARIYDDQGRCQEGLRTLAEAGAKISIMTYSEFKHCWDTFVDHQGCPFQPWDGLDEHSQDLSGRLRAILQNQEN
Chain of Estrogen receptor (Homo sapiens) (P03372 whole entry, looked up): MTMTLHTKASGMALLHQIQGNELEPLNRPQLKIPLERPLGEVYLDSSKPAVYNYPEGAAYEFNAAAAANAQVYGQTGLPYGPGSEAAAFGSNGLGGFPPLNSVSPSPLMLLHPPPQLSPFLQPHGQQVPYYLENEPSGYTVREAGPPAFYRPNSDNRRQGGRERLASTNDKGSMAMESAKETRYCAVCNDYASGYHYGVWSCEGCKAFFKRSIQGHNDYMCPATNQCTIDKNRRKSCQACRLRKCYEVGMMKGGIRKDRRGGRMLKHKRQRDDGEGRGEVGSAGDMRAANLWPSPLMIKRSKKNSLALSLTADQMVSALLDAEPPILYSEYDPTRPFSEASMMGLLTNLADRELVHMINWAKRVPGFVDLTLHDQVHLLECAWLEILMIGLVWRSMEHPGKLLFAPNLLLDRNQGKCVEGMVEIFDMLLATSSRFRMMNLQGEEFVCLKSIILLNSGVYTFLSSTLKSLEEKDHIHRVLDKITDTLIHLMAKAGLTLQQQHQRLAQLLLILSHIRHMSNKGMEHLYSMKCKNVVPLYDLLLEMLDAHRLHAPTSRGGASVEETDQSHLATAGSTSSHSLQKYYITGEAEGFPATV
Chain of Androgen receptor (Homo sapiens) (P10275 whole entry, looked up): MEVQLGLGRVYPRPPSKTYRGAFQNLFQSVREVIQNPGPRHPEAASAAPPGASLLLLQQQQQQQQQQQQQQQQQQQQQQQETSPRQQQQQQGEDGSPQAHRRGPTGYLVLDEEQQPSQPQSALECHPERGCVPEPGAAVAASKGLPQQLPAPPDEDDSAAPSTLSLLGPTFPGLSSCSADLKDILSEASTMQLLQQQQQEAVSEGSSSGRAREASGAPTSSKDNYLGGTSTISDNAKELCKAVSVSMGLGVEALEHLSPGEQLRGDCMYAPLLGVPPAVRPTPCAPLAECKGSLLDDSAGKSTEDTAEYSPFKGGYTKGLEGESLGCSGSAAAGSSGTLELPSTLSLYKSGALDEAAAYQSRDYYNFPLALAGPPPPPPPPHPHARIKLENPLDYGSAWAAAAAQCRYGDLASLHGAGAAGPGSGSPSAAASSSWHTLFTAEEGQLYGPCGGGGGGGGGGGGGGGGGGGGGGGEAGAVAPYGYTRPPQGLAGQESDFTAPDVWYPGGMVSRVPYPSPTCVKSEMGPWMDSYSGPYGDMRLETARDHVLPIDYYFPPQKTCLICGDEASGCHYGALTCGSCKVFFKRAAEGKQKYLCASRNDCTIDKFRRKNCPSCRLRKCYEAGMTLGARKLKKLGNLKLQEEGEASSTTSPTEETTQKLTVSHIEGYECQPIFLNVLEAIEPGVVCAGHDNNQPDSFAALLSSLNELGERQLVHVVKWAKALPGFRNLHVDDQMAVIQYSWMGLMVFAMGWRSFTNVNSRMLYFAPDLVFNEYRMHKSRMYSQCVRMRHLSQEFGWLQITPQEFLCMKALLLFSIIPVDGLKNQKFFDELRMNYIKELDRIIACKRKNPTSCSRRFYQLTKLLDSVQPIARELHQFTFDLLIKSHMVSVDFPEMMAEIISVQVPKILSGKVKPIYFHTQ
Chain of Glucocorticoid receptor (Homo sapiens) (P04150 whole entry, looked up): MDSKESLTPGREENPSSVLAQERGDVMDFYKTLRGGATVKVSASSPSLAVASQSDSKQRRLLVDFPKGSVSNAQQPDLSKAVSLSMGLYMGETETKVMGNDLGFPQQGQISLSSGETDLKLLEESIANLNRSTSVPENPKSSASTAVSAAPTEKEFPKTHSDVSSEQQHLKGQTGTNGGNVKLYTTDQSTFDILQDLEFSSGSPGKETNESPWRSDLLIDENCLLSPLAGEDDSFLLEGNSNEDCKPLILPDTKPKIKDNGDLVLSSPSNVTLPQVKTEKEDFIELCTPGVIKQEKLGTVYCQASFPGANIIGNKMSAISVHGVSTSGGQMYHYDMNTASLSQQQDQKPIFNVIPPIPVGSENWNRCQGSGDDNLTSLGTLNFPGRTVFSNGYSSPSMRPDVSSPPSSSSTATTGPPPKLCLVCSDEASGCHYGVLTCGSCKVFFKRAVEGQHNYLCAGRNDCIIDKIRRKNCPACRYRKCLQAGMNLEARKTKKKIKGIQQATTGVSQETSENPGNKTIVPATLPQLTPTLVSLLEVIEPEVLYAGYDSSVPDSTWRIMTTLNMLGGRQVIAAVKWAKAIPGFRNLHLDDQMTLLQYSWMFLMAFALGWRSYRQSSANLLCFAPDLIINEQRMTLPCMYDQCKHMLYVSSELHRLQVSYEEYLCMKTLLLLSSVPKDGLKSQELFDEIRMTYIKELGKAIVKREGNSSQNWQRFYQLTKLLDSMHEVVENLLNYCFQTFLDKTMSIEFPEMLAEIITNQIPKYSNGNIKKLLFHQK

For `Nc1ncnc2c1ncn2[C@H]1CC[C@@H](CO)O1`, the Potency result in [1], in assay [2] and in [3] was “inactive” in each case. In addition, in assay [4], the compound was classed as inactive. In assay [5], the max response was -13.3% and 61.6%.

Take `OCc1ccccc1`: the Potency result in assay [1], in assay [2], in assay [3] and in assay [8] was “inactive” throughout. Also, the activation in assay [6] was -14.4% (inactive). Also, the call in [7] was inactive.

Consider `c1ccc2ccccc2c1`, for which the Potency result in assay [1], in assay [2] and in [3] was “inactive” each time. The compound was classed as inactive in assay [4]. The max response in assay [5] is -2.63% and 30.7%.

With `CC(=O)[O][Al][O]C(C)=O`, in assay [1], the Potency result is “inactive”.

For the compound `NC(=S)NS(=O)(=O)c1ccc(N)cc1`, the Potency entry in [1] is “inactive”.

As to `CN1C(=O)C[C@@H](C(=O)N[C@@H](Cc2cnc[nH]2)C(=O)N2CCC[C@H]2C(N)=O)NC1=O`, in assay [1], the Potency entry was “inactive”.

As to `COc1ccc(C[C@H](C)NC[C@@H](O)c2ccc(O)c(NC=O)c2)cc1`, the Potency result in assay [1] is “inactive”. The result in assay [9] was inactive.

`O=C(O)COc1ccccc1/C=N/NC(=O)c1ccncc1`: the Potency result in assay [1] was “inactive”.

As to `O=C(O)Cc1nn(Cc2ccc(Br)cc2F)c(=O)c2ccccc12`, the Potency entry in assay [1] is “inactive”. The compound was classed as inactive in assay [9].

Take `Cc1cc(-c2ccc(N=Nc3ccc4c(S(=O)(=O)O)cc(S(=O)(=O)O)c(N)c4c3O)c(C)c2)ccc1N=Nc1ccc2c(S(=O)(=O)O)cc(S(=O)(=O)O)c(N)c2c1O`: the Potency in assay [1] is 11.2 µM (active) and 25.1 µM (active). For the same compound, the result in assay [9] was inactive.
